The results in this text go back to PubChem BioAssay (NCI).

Test systems include NCI-H23 lung; NCI-H226 lung; NCI-H322M lung; HOP-62 NSCLC; NCI-H460 lung; HOP-92 NSCLC; NCI-H522 lung; A549/ATCC NSCLC; 786-0 renal; COLO 205 colon.
Holding throughout (test): NCI-60 one-dose screen, 48 h (100 = growth as untreated, 0 = no growth, -100 = all killed)
What all share (details): 10 µM unless noted

This is part of a sample that, as a whole, favours compounds with a hit. Of some 83,000 tested, about 20% had one in any assay.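 Note: values are percent growth. 100 is the growth of untreated cells, values between 100 and 0 indicate rising inhibition; between -100 and 0 indicates cell death.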 A number with no mark means an inactive call. The source made the active and inactive calls. How the source made its calls: active means growth percent below 10; inactive means the rest.

On to `CN(C)CCOc1ccc(/C(=C(/CCCl)c2ccccc2)c2ccccc2)cc1`, for which the growth was 28.5% in the assay with NCI-H23 lung; 59.1% in the assay on NCI-H226 lung; 37.1% with NCI-H322M lung; -18.8% (active) in the assay with HOP-62 NSCLC; -73.3% (active) in the assay on NCI-H460 lung; -4.94% (active) in the assay on HOP-92 NSCLC. The growth with NCI-H522 lung was 10.8%; with A549/ATCC NSCLC, 26.4%; in the assay with 786-0 renal, -28.5% (active); in the assay on COLO 205 colon, -93.6% (active).
As to `CCOC(=O)c1ccc2nc(-c3c(C)nn(-c4ccccc4)c3N3CCOCC3)[nH]c2c1`, the growth in the assay on NCI-H23 lung is 95.2%; in the assay on NCI-H226 lung, 73.3%; in the assay with NCI-H322M lung, 102%; with HOP-62 NSCLC, 85.6%; in the assay with NCI-H460 lung it was 97%; in the assay with HOP-92 NSCLC, 79.8%. Further, the growth with NCI-H522 lung was 87.2%; in the assay on A549/ATCC NSCLC, 94.5%; in the assay on 786-0 renal, 104%; with COLO 205 colon, 114%.
In the case of `Cc1ccc(Cn2c(O)c(N=NC(=O)c3ccc(S(N)(=O)=O)cc3)c3ccccc32)cc1`, the growth in the assay on NCI-H23 lung was 101%; in the assay on NCI-H226 lung, 93.9%; in the assay with NCI-H322M lung it was 99.1%; in the assay on HOP-62 NSCLC it was 106%; in the assay with NCI-H460 lung, 104%; with HOP-92 NSCLC it was 106%. For the same compound, the growth in the assay with NCI-H522 lung was 97.3%; in the assay with A549/ATCC NSCLC, 93.8%; with 786-0 renal, 105%; in the assay with COLO 205 colon it was 115%.
Turning to `O=c1[nH]cnc2c1ccn2C1OC(CO)C(O)C1O` (stereo not given), the growth with NCI-H23 lung is 81.4%; in the assay with NCI-H226 lung, 75.1%; with NCI-H322M lung, 64.6%; with HOP-62 NSCLC, 76.5%; with NCI-H460 lung it was 49.4%; in the assay on HOP-92 NSCLC, 8.49% (active). Also, the growth is 61% with NCI-H522 lung, 84.4% in the assay on A549/ATCC NSCLC, 58.9% in the assay on 786-0 renal and 66.8% in the assay on COLO 205 colon.
For `COc1cc2c(cc1OCCCN1CCN(CCCOc3cc4c(cc3OC)C(=O)N3C[C@H](F)C[C@H]3C=N4)CC1)N=C[C@@H]1C[C@@H](F)CN1C2=O`, the growth with NCI-H23 lung was 10.5%; in the assay on NCI-H226 lung it was 17.2%; with NCI-H322M lung, -23.6% (active); in the assay with HOP-62 NSCLC, 27.6%; with NCI-H460 lung, 1.24% (active); in the assay with HOP-92 NSCLC, -6.06% (active). Moreover, the growth in the assay on NCI-H522 lung was -48.8% (active); in the assay with A549/ATCC NSCLC, 6.52% (active); in the assay on 786-0 renal, 12.4%; in the assay with COLO 205 colon it was -47.1% (active).
In the case of `CCOc1cc(NC(=O)c2ccccc2)c(OCC)cc1N`, the growth with NCI-H23 lung is 102%; in the assay with NCI-H226 lung, 106%; in the assay on NCI-H322M lung it was 141%; with HOP-62 NSCLC it was 102%; in the assay on NCI-H460 lung, 114%; in the assay with HOP-92 NSCLC, 104%. The growth in the assay on NCI-H522 lung is 98.3%; with A549/ATCC NSCLC, 115%; in the assay with 786-0 renal, 110%; with COLO 205 colon, 116%.
For `N#Cc1c(N2CCOCC2)nc(=S)[nH]c1-c1ccco1`, the growth was 74.5% in the assay on NCI-H23 lung; 63.2% in the assay on NCI-H226 lung; 74.5% in the assay with NCI-H322M lung; 35.7% in the assay on HOP-62 NSCLC; 50.1% with NCI-H460 lung; -11.6% (active) in the assay with HOP-92 NSCLC. Besides, the growth in the assay on NCI-H522 lung was 49.6%; with A549/ATCC NSCLC, 83.6%; in the assay with 786-0 renal, 65.8%; in the assay with COLO 205 colon it was 75.7%.
Regarding `COc1ccc2c3ccnc(C(F)(F)F)c3n(CCCCN)c2c1`, the growth in the assay on NCI-H23 lung is 54.6%; in the assay on NCI-H226 lung, 52.4%; with NCI-H322M lung, 65.3%; with HOP-62 NSCLC, 40.1%; in the assay on NCI-H460 lung, 47.1%; in the assay on HOP-92 NSCLC, -22.3% (active). For the same compound, the growth in the assay with NCI-H522 lung was 11.4%; in the assay with A549/ATCC NSCLC, 77%; in the assay on 786-0 renal, 54.5%; in the assay on COLO 205 colon, 10.7%.
Consider `CC(=O)CC(=O)SC1=NCCS1`, for which the growth is 108% in the assay with NCI-H23 lung; 112% in the assay with NCI-H226 lung; 113% in the assay on NCI-H322M lung; 123% in the assay with HOP-62 NSCLC; 106% with NCI-H460 lung; 101% with HOP-92 NSCLC. The growth was 95.8% with NCI-H522 lung, 87.6% in the assay on A549/ATCC NSCLC, 109% in the assay with 786-0 renal and 109% with COLO 205 colon.
On to `O=C(NCc1ccccc1)C(Cl)Cl`, for which the growth was 104% with NCI-H23 lung; 93.3% in the assay with NCI-H226 lung; 102% with NCI-H322M lung; 98.6% in the assay on HOP-62 NSCLC; 108% in the assay with NCI-H460 lung; 95.1% in the assay on HOP-92 NSCLC. For the same compound, the growth in the assay on NCI-H522 lung was 101%; with A549/ATCC NSCLC, 97.4%; with 786-0 renal, 104%; in the assay on COLO 205 colon it was 116%.
For the compound `COc1cc(NN=C(c2ccc(O)cc2)c2ccc(O)cc2)c([N+](=O)[O-])cc1[N+](=O)[O-]`, the growth in the assay on NCI-H23 lung was 5.6% (active); in the assay with NCI-H226 lung, 110%; with NCI-H322M lung, 94.3%; in the assay with HOP-62 NSCLC it was -1.66% (active); with NCI-H460 lung, 1.73% (active); in the assay with HOP-92 NSCLC, 70.2%. The growth with NCI-H522 lung was -49.9% (active); in the assay with A549/ATCC NSCLC it was -5.34% (active); with 786-0 renal, -29.5% (active); in the assay with COLO 205 colon, 12.7%.
With `CCOC(=O)c1cnc2ccc(Br)cc2c1Nc1cccc(S(N)(=O)=O)c1`, the growth in the assay with NCI-H23 lung is 93%; in the assay on NCI-H226 lung it was 88.6%; in the assay on NCI-H322M lung it was 105%; with HOP-62 NSCLC, 97.1%; in the assay with NCI-H460 lung, 105%; in the assay with HOP-92 NSCLC, 91.1%. Also, the growth in the assay with NCI-H522 lung was 96.6%; with A549/ATCC NSCLC, 101%; in the assay on 786-0 renal, 105%; with COLO 205 colon it was 128%.
